# PubChem BioAssay (NCATS)
# Inconclusive results are not listed. Where a call stands in place of a potency, no number is given. A number with no mark means an inactive call. The source made the active and inactive calls. Calls follow the shape of the dose curve; as a rule, active = well fitted curve in the direction sought with a large enough effect; inconclusive = small, poorly fitted or top-dose-only effect, or another doubt; inactive = no such curve, though single readings can be large; an effect the other way counts as inactive or inconclusive.
# Assays:
# [1] = P-glycoprotein substrates identified in KB-3-1 adenocarcinoma cell line, qHTS therapeutic library screen (AID 1346986); conditions: KB-3-1 parental cells viability, CellTiter-Glo, 72 h; series mostly up to 44.5 µM; also: nearly all actives have a fitted effect of over 60% in size
# Procedure, shortened: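 Resistance attributable to P-gp was assessed by comparing AC50 in KB-8-5-11 with parental KB-3-1 and by tariquidar reversal. Cells were exposed 72 h and viability read by CellTiter-Glo.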
# [2] = P-glycoprotein substrates identified in KB-8-5-11 adenocarcinoma cell line, qHTS therapeutic library screen (AID 1346987); conditions: KB-8-5-11 (P-gp overexpressing) viability, CellTiter-Glo, 72 h; series mostly up to 44.5 µM; also: nearly all actives have a fitted effect of over 65% in size
# Procedure, shortened: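 KB-8-5-11, a colchicine-selected P-gp-overexpressing KB-3-1 subline, was grown without colchicine for the assay. Cells were seeded at 500 cells/well, dosed in concentration-response and incubated 72 h at 37 degree C, 5% CO2. Viability was read by CellTiter-Glo luminescence.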
# [3] = test system: Zika virus NS2B-NS3 protease (unlinked complex); assay: Primary screen GU Rhodamine qHTS for Zika virus inhibitors: Unlinked NS2B-NS3 protease assay (AID 1347159); conditions: Recombinant ZIKV NS2B-NS3 protease, Rhodamine110 substrate fluorescence; series mostly up to 107 µM; also: nearly all actives have a fitted effect of over 60% in size; also: potency is read from the fitted curve at half-maximal effect
# Procedure, shortened: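 A qHTS format was used, with compound concentrations ranging up to 114 microM. Each compound was preincubated with 25 nM NS2B-NS3 protease, and the substrate was then added at 1.5 microM. Curves were fitted with a 4-parameter Hill model.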
# [4] = Confirmatory screen GU Rhodamine qHTS for Zika virus inhibitors qHTS (AID 1347157); conditions: purified enzyme assay, Rhodamine110 substrate fluorescence, 15 min; series mostly up to 114 µM; also: potency is read from the fitted curve at half-maximal effect; nearly all actives have a fitted effect of over 70% in size
# Procedure, shortened: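 Unlinked NS2B/NS3, 25 nM; Rhod110 peptide, 1.5 microM; compounds, up to 114 microM. Reaction run 15 min at RT in 10 mM Tris-HCl pH 8.0, 0.01% Tween 20; kinetic fluorescence change fitted with a 4-parameter Hill model.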
# [5] = Confirmatory screen NINDS Rhodamine qHTS for Zika virus inhibitors (AID 1347161); conditions: purified enzyme assay, Rhodamine110 substrate fluorescence, 15 min; series mostly up to 114 µM; also: potency is read from the fitted curve at half-maximal effect; nearly all actives have a fitted effect of over 60% in size
# Procedure, shortened: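 Enzyme (25 nM, linked NS2B-NS3) was preincubated 15 min with compound in 10 mM Tris-HCl pH 8.0, 0.01% Tween 20. Rhodamine110 substrate (1.5 microM) was then added and fluorescence read at start and after 15 min.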
# [6] = test system: Zika virus NS2B-NS3 protease (linked construct); assay: Primary screen NINDS Rhodamine qHTS for Zika virus inhibitors (AID 1347160); conditions: purified NS2B-NS3 protease, Rhodamine110 substrate fluorescence; series mostly up to 33.1 µM; also: nearly all actives have a fitted effect of over 55% in size; also: potency is read from the fitted curve at half-maximal effect
# Procedure, shortened: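 Kinetic fluorescence (Ex 480 nm, Em 540 nm) over 15 min with 1.5 microM Rhodamine110 peptide and 25 nM linked protease.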
# [7] = test system: Zika virus NS2B-NS3 protease (linked construct); assay: 384 well plate NINDS Rhodamine confirmatory qHTS for Zika virus inhibitors (AID 1347164); conditions: rhodamine-110 peptide substrate fluorescence; series mostly up to 100 µM;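 also: fluorescence from protease cleavage of Ac-LKRR-rhodamine 110 substrate; potency is read from the fitted curve at half-maximal effect; nearly all actives have a fitted effect of over 65% in size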
# Procedure, shortened: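 Fluorescence at 485/538 nm was measured 25 minutes after adding 10 microM Ac-LKRR-Rd substrate, in the dark at room temperature. The protease (5, 30 or 60 nM final) had been preincubated ~15 minutes with compound; aprotinin as control.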
# [8] = Vero cells viability qHTS for Zika virus inhibitors (AID 1347167); conditions: cytotoxicity counter-screen (Zika); series mostly up to 45.9 µM
# Procedure, shortened: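 Counter-screen for cytotoxicity of hits from NS2B-NS3 protease qHTS. Overnight-attached cells (2.5 x 10^5 cells/mL, DMEM/4% FBS) were dosed in titration, incubated 24 to 48 hours, then assayed by CellTiter Glo.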
smiles,measurement,setting,value
C[C@@]1(O)[C@H](O)[C@@H](CO)O[C@H]1n1cnc2c(=O)[nH]c(N)nc21,Potency,[1],inactive
same,Potency,[2],inactive
same,Potency,[3],inactive
CC(C)=CCC[C@@](C)(O)[C@H]1CC[C@]2(C)[C@@H]1[C@H](O)CC1[C@@]3(C)CC[C@H](O[C@@H]4O[C@H](CO)[C@@H](O)[C@H](O)[C@H]4O[C@@H]4O[C@H](CO)[C@@H](O)[C@H](O)[C@H]4O)C(C)(C)[C@@H]3CC[C@]12C (some centres undefined),Potency,[1],inactive
same,Potency,[2],inactive
same,Potency,[4],14.7 µM (active)
same,Potency,[3],inactive
same,Potency,[5],16.5 µM (active)
C[C@@H]1O[C@@H](O[C@H]2[C@H](Oc3cc(O)c(C(=O)CCc4ccc(O)cc4)c(O)c3)O[C@H](CO)[C@@H](O)[C@@H]2O)[C@H](O)[C@H](O)[C@H]1O,Potency,[1],inactive
same,Potency,[2],inactive
same,Potency,[3],inactive
same,Potency,[6],inactive
O=C(N[C@H](Cc1ccccc1)C(=O)O)c1sc2cc(F)ccc2c1Cl,Potency,[1],inactive
same,Potency,[2],inactive
same,Potency,[3],39.8 µM (active)
COc1cc(/C=C/C(=O)O[C@@H]2C[C@](O)(C(=O)O)C[C@@H](O)[C@H]2O)ccc1O,Potency,[1],inactive
same,Potency,[2],inactive
same,Potency,[3],inactive
COc1c(-c2ccc(O)cc2)cc(OC)c2c1oc1cc(O)c(OC3OC(CO)C(O)C3O)cc12 (centres undefined),Potency,[1],inactive
same,Potency,[2],inactive
same,Potency,[3],15.8 µM (active)
COCc1c(O)c(C(=O)O)c(C)c2c1OC(=O)c1c(C)cc(O)c(CO)c1O2,Potency,[1],inactive
same,Potency,[2],inactive
same,Potency,[3],28.2 µM (active)
OCC(O)C(c1c[nH]c2ccccc12)c1c[nH]c2ccccc12 (centres undefined),Potency,[1],inactive
same,Potency,[2],inactive
same,Potency,[3],50.1 µM (active)
COc1cc(CCCO)ccc1O[C@@H]1O[C@H](CO)[C@@H](O)[C@H](O)[C@H]1O,Potency,[1],inactive
same,Potency,[2],inactive
same,Potency,[4],34.3 µM (active)
same,Potency,[3],inactive
same,Potency,[5],34.3 µM (active)
C=C1[C@H](OC(C)=O)[C@H]2[C@@H](OC(=O)c3ccccc3)[C@@H](C)C[C@]2(O)[C@@H](OC(C)=O)[C@H](C)/C=C/C(C)(C)C(=O)[C@H](OC(C)=O)[C@H]1OC(C)=O,Potency,[1],inactive
same,Potency,[2],inactive
same,Potency,[3],inactive
same,Potency,[6],inactive
C/C=C(\C)C(=O)OCC1OC(OCC2OC(OC3(CO)OC(CO)C(O)C3O)C(O)C(O)C2O)C(O)C(O)C1O (centres undefined),Potency,[1],inactive
same,Potency,[2],inactive
same,Potency,[3],inactive
same,Potency,[6],inactive
CC(C)(O)C1OC1C1=CC(=O)C2(C)OC2C1O (centres undefined),Potency,[1],inactive
same,Potency,[2],inactive
same,Potency,[3],inactive
same,Potency,[6],inactive
CC(C)=C1CC2C(CCC2(C)O)C(C)(O)CC1=O (centres undefined),Potency,[1],inactive
same,Potency,[2],inactive
same,Potency,[3],inactive
COC(=O)C[C@@H]1C(C(=O)O)=CO[C@@H](O[C@@H]2O[C@H](CO)[C@@H](O)[C@H](O)[C@H]2O)/C1=C\COC(=O)/C=C/c1ccc(O)c(OC)c1,Potency,[1],inactive
same,Potency,[2],inactive
same,Potency,[3],inactive
same,Potency,[6],inactive
C=C1[C@H](OC(C)=O)[C@H]2[C@@H](OC(C)=O)C(C)C[C@]2(OC(C)=O)C(=O)[C@H](C)/C=C/C(C)(C)C(=O)[C@H](OC(=O)C(C)C)[C@H]1OC(C)=O (some centres undefined),Potency,[1],inactive
same,Potency,[2],inactive
same,Potency,[3],inactive
same,Potency,[6],inactive
CC(C)CC(=O)NCCn1cc(C(=O)O)c(=O)cc1C(O)c1ccccc1 (centres undefined),Potency,[1],inactive
same,Potency,[2],inactive
same,Potency,[3],inactive
C=CCc1ccc(O[C@@H]2O[C@H](CO)[C@@H](O)[C@H](O)[C@H]2O)c(O[C@@H]2O[C@H](CO)[C@@H](O)[C@H](O)[C@H]2O)c1,Potency,[1],inactive
same,Potency,[2],inactive
same,Potency,[3],inactive
same,Potency,[6],inactive
COc1cc(C2Oc3c(OC)cc(CCCO)cc3C2CO)ccc1O (centres undefined),Potency,[1],inactive
same,Potency,[2],inactive
same,Potency,[3],39.8 µM (active)
CC(=O)OC12CC(C)C(OC(=O)c3ccccc3)C1/C=C(/C)C(OC(=O)c1ccccc1)CC(=O)C(C)(C)/C=C/C(C)C2=O (centres undefined),Potency,[1],inactive
same,Potency,[2],inactive
same,Potency,[4],4.64 µM (active)
same,Potency,[3],6.31 µM (active)
same,Potency,[6],7.08 µM (active)
same,Potency,[5],3.68 µM (active)
same,Potency,[7],35.5 µM (active)
same,outcome,[8],inactive
CC(C)CC(=O)O[C@@H]1O[C@H](CO)[C@@H](O[C@H]2O[C@H](C)[C@@H](N[C@H]3C=C(CO)[C@@H](O[C@H]4O[C@H](CO)[C@@H](O[C@H]5O[C@H](CO)[C@@H](O[C@H]6O[C@H](CO)[C@@H](O)[C@H](O)[C@H]6O)[C@H](O)[C@H]5O)[C@H](O)[C@H]4O)[C@H](O)[C@H]3O)[C@H](O)[C@H]2O)[C@H](O)[C@H]1O,outcome,[1],inactive [at 9.29 µM]
same,"activity change, negative = cytotoxicity",[2],8.1% [at 9.29 µM]
same,Potency,[3],inactive
CC(C)C1CCC(C(=O)N[C@@H](Cc2ccccc2)C(=O)O)CC1 (some centres undefined),Potency,[1],inactive
same,Potency,[2],inactive
same,Potency,[3],31.6 µM (active)
